Bioassay records (PubChem)
Shown are actives, neighbours in structure and some others; about 18% of the full set was active somewhere.
RORg inh = blocks mouse ROR gamma transcriptional activity. AID 2551. actives 5.4% (n = 310,000). P51450. Potency, µM (series often up to 53.6 µM), for the others: at the highest dose activity change, negative = inhibition, usual class: inhibitors. Drosophila S2 Gal4-RORgamma UAS-luciferase reporter, 20 h; also: potency is read from the fitted curve at half-maximal effect; nearly all actives have a fitted effect of over 60% in size
Target sequence (P51450 whole entry, looked up, the tested form may be a part): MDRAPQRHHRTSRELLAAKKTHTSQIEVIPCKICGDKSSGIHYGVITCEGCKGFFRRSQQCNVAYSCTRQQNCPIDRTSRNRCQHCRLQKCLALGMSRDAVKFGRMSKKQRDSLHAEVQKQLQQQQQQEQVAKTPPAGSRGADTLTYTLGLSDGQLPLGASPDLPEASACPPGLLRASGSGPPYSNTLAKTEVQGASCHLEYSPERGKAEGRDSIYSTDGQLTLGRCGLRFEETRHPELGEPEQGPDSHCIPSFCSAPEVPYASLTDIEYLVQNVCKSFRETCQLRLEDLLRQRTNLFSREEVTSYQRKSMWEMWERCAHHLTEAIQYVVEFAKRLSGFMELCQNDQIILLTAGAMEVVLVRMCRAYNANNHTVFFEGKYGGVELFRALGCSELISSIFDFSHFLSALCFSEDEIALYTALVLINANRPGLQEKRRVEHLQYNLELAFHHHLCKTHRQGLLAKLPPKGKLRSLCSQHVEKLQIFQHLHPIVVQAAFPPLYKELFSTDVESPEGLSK
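Drosophila Schneider cells stably carrying a metallothionein-driven Gal4 DBD–ROR gamma fusion and a UAS-Photinus luciferase reporter were exposed to compound for 1 hr, then induced with copper sulfate (700 uM final) for 20 hr at ambient temperature before luminescence reading.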
LDHA inh = LDHA (human) enzyme inhibition. P00338. purified LDHA, NADH/diaphorase-resazurin fluorescence; hits give low values. activity change, % (values are at about 110 or 230 µM). AID 1347041. actives 0.15% (n = 480,000); in the data active = activity change below about -30%; inconclusive = mostly about -25% to -30%;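 also: plate controls were DMSO wells for no effect and wells without enzyme for full effect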
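Human LDH5 at 2 nM final in Tris HCl pH 7.4 with 0.06 mM NADH and 0.2 mM pyruvate, reacted 5 minutes at room temperature. Remaining NADH coupled via diaphorase/resazurin; resorufin fluorescence read at 0 and 20 minutes, normalized to enzyme-free and DMSO wells.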
TDP1 cell CPT = growth inhibition of DT40 Tdp1-/-;hTDP1 cells with camptothecin (screen for TDP1 inhibitors) | chicken DT40 Tdp1-/-;hTDP1 cells + 20 nM CPT, ATP luminescence, 48 h | Potency, µM (doses to about 46.2 µM), for the others: at the highest dose activity change, negative = growth inhibition, usual class: inhibitors | actives 12% (n = 420,000) | AID 686979; also: potency is read from the fitted curve at half-maximal effect; nearly all actives have a fitted effect of over 55% in size
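Chicken DT40 Tdp1-/- cells complemented with human TDP1, 400 cells/well, exposed to compounds plus 20 nM camptothecin for at least 48 h at 37 C; viability read as ATP content by CellTiter-Glo luminescence.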
Gal4-VP16 FLuc = inhibits Gal4-VP16 luciferase reporter, ROR gamma counter-screen; Drosophila S2 Gal4-VP16 UAS-luciferase, luminescence, 20 h; Potency, µM (series often up to 53.6 µM), for inactives: at the top dose activity, negative = inhibition, usual class: inhibitors; actives 3.5% (n = 310,000); AID 2546;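 also: Gal4-VP16 expression switched on by copper sulfate through the metallothionein promoter; potency is read from the fitted curve at half-maximal effect; nearly all actives have a fitted effect of over 50% in size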
IL1B secr inh = inflammasome signaling inhibition, IL-1 beta readout; THP-1 LPS/ATP IL-1B secretion, AlphaLISA, 16 h; hits give low values; AID 743279; actives 4.7% (n = 360,000); activity change, % at 57.5 µM; in the data active = activity change below about -50%; inconclusive = mostly about -30% to -49%
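THP-1 cells pretreated 1 hr with compounds (up to 57.5 uM final), then stimulated with LPS (250 ng/mL final) plus ATP (1.25 mM final); secreted IL-1B measured by AlphaLISA after 16 hr, decreased signal indicating inhibition.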
TDP1 cell noCPT = qHTS for Inhibitors of human tyrosyl-DNA phosphodiesterase 1 (TDP1): qHTS in cells in absence of CPT | actives 15% (n = 420,000) | Potency, µM (doses to about 46.2 µM), inactives show top-dose activity change, negative = growth inhibition, hits mostly inhibitors | DT40 Tdp1-/- hTDP1 cells, no CPT, ATP luminescence, 48 h; also: potency is read from the fitted curve at half-maximal effect; nearly all actives have a fitted effect of over 55% in size
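No-CPT arm: Tdp1-/-;hTDP1 DT40 cells (400/well) plus compounds, incubated ≥48 hr at 37 °C. Readout CellTiter-Glo luminescence.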
* marks the source's active call; other numbers are inactive results; ? = inconclusive; nt = not tested or not shown; [ ] = remark or other dose. Unless noted, calls follow the shape of the dose curve; as a rule, active = well fitted curve in the direction sought with a large enough effect; inconclusive = small, poorly fitted or top-dose-only effect, or another doubt; inactive = no such curve, though single readings can be large; an effect the other way counts as inactive or inconclusive. Unless noted, % is scaled to controls: 0 for no effect and ±100 for the full control effect.

SMILES | RORg inh | LDHA inh | TDP1 cell CPT | Gal4-VP16 FLuc | IL1B secr inh | TDP1 cell noCPT
CC(=O)Nc1ccc(Nc2c3c4c(cccc4n(C)c2=O)C(=O)c2ccccc2-3)cc1 | 6.3% | 1.7 | ? | -4.3% | -14.3 | ?
CCCCCNC(=O)C(c1ccc(C#N)cc1)n1c(=O)c(-c2ccco2)nc2ccccc21 (stereo unspecified) | nt | -4.0 | ? | nt | -2.6 | ?
COc1ccc(NC(=O)Cn2nnc(-c3ccccc3NC(=O)c3ccco3)n2)cc1 | ? | -1.3 | 2.91µM* | ? | -1.6 | 2.59µM*
FC(F)(F)c1ccccc1CNCc1ccccc1 | nt | 2.6 | nt | nt | nt | nt
O=C(c1ccc2c(c1)OCO2)C1CCCN(C2CCN(CCc3ccccc3)CC2)C1 (stereo unspecified) | 5.3% | 3.1 | 18.4µM* | -2.8% | -76.5* | 20.6µM*
COCCn1c(SC(C)C(=O)c2ccc(Br)cc2)nnc1-c1cccc(C)c1 (stereo unspecified) | nt | 1.8 | nt | nt | nt | nt
CCCc1ccc(-c2cc(C(=O)Nc3cccnc3)c3ccccc3n2)cc1 | nt | 4.0 | nt | nt | nt | nt
COc1ccc(-c2cc(C)no2)cc1S(=O)(=O)Nc1c(C)cc(C)cc1C | nt | 8.6 | ? | nt | nt | 20.6µM*
O=C(COC(=O)c1ccccc1)NCc1ccco1 | 1.6% | -13.6 | -8.3% | 1.2% | 5.3 | -2.1%
CCCn1c(C)cc(C(=O)COC(=O)c2nn(CCC)c(=O)c3ccccc23)c1C | nt | 6.6 | nt | nt | nt | nt
CC(C)n1cnnc1SCCOc1ccccc1Cl | nt | 0.2 | nt | nt | nt | nt
COc1ccc2c(=O)cc(-c3ccncc3)oc2c1OC | nt | -3.6 | ? | nt | -95.9* | ?
CC1=C(C(=O)Nc2ccc(C)cc2C)C(c2cccs2)n2nc(SCc3ccc(Cl)cc3)nc2N1 (stereo unspecified) | nt | -10.9 | 10.3µM* | nt | nt | 11.6µM*
CCSc1nnc(-c2sc3nnc(-c4ccccc4)c(-c4ccccc4)c3c2N)o1 | 15.5% | 6.5 | 13µM* | 1.7% | ? | 23.1µM*
CCOc1ccc(C(=O)C[n+]2cccc3cc(C)ccc32)cc1 | ? | -1.2 | ? | -2.2% | ? | ?
O=C(O)/C=C/C(=O)Nc1ccc(Oc2ccccc2)cc1 | 12.3% | -1.5 | -1.0% | 0.5% | nt | -11.7%
N#CCCn1c2ccccc2c2nc3ccccc3nc21 | 14.3% | -5.5 | ? | -2.7% | -91.4* | 9.2µM*
CC1CCC(C(C)C)C(OCC(O)C[N+]2(C)CCCCC2)C1 (stereo unspecified) | -19.7% | -15.5 | ? | -1.3% | 0.0 | 11.6µM*
COc1ccc2[nH]c(C(=O)N3CCCN(Cc4ccc(F)cc4)CC3)cc2c1 | -1.0% | 10.5 | ? | 3.1% | -78.3* | ?
COc1cc(Cl)c(C)cc1N1C(=O)CN(Cc2ccccc2)C1=S | 3.8% | -0.3 | -26.9% | 3.7% | -9.5 | ?
COc1ccc(OCC(=O)N2CCN(c3nnc(-c4ccccc4)c4ccccc34)CC2)cc1 | ? | 3.0 | 16.4µM* | ? | -65.8* | 18.4µM*
O=S(=O)(Nc1nc2ccccc2nc1N1CCN(CCO)CC1)c1cc(F)ccc1F | nt | -3.7 | 23.1µM* | nt | 12.9 | 20.8%
Nn1c(-c2ccc(F)cc2)nc2ccccc2c1=O | -0.4% | -0.2 | 2.1% | -17.7% | ? | 0.3%
Cc1ccc(C(NC(=O)C2CCN(CCOc3ccccc3)CC2)c2ccccn2)cc1 (stereo unspecified) | nt | -6.8 | ? | nt | -54.8* | ?
O=C1CCCc2ccccc2N1Cc1ccc(F)cc1 | 4.0% | -1.9 | 11.6µM* | 0.6% | 3.7 | ?
SMILES | RORg inh | LDHA inh | TDP1 cell CPT | Gal4-VP16 FLuc | IL1B secr inh | TDP1 cell noCPT
Cc1ccc(OCC(=O)Nc2cccc(-c3nc4cc(C)ccc4o3)c2)cc1 | nt | 4.3 | nt | nt | nt | nt
CC(C)(C)S(=O)N1Cc2cc(C(=O)NCc3ccc4c(c3)OCO4)nc(-c3cccc(-c4ccncc4)c3)c2[C@H]1CCO (stereo partly specified) | nt | 6.5 | ? | nt | ? | ?
Cc1cc(N/N=C/c2ccco2)c2ccccc2n1 | -5.2% | 0.2 | ? | -9.3% | -23.4 | ?
COc1ccc(CNC(=O)c2ccc3c(Cl)c4c(nc3c2)CCCC4)c(OC)c1 | nt | 4.6 | ? | nt | nt | 23.1µM*
CC(=O)N(Cc1nc2sc(C)c(C)c2c(=O)[nH]1)C1CCCC1 | 10µM* | -1.4 | 20.6µM* | ? | 29.5 | ?
Cc1c(N2C(=O)/C(=C/c3cccc4ccccc34)SC2=S)c(=O)n(-c2ccccc2)n1C | nt | -0.9 | ? | nt | -79.9* | -16.8%
O=C1OCCN1C(=O)[C@H]1[C@H](c2ccc(F)cc2)C(c2ccc(F)cc2)=NN1c1ccc(Br)cc1 | 2.5%[40.7 µM] | 0.9 | ? | 18.7%[40.7 µM] | -61.2* | ?
O=C(NNC(=O)C1CCCCC1)c1ccccc1Br | nt | 2.8 | nt | nt | nt | nt
CNc1nc(C)nc(-n2nc(C)cc2C)n1 | 6.31µM* | -6.1 | -9.0% | ? | -1.3 | -3.7%
Cn1nc(C(=O)OC2CCC(C(C)(C)C)CC2)c2ccccc2c1=O (stereo unspecified) | nt | 0.9 | nt | nt | nt | nt
COc1ccc2nc(SCC(=O)c3c(C)[nH]c4ccccc34)nc(C)c2c1 | nt | -6.4 | 1.3% | nt | nt | -12.9%
Cc1cc(C)c(NC(=O)c2ccccc2CCc2ccccc2)c(C)c1 | -0.4% | -0.3 | 18.4µM* | -12.5% | 12.7 | ?
O=C1N/C(=C\c2ccc(O)cc2)C(O)=C1C=NCc1ccccc1 | 3.98µM* | 2.0 | -13.3% | ? | 3.9 | ?
COc1ccc(-n2nc3c(N4CCCC(C(=O)NCc5ccc(C)cc5)C4)nnc(C)c3c2C)cc1 (stereo unspecified) | nt | 2.0 | 4.61µM* | nt | nt | 3.26µM*
Cc1cc2c(c(C)c1CCO[C@@H]1O[C@H](CO)[C@@H](O)[C@H](O)[C@H]1O)C(=O)[C@@H](C)[C@@H]2O | nt | -1.7 | 2.91µM* | nt | -8.0 | 5.17µM*
CCc1ccc(NC(=O)c2cc(=O)c3ccc(C)c(C)c3o2)cc1 | nt | 2.4 | 4.11µM* | nt | nt | 3.26µM*
O=C(c1ccco1)N1CCN(CCCCN2C(=O)c3ccccc3C2=O)CC1 | 20.2% | -5.2 | -14.8% | -7.6% | -68.7* | -1.6%
CCc1ccc(C(O)c2ncc(-c3cccc(C)c3)[nH]2)cc1 (stereo unspecified) | nt | -14.5 | ? | nt | -12.9 | ?
CN(CCOc1ccccc1)CC1CCCO1 (stereo unspecified) | nt | 4.9 | nt | nt | nt | nt
CCOCCOC(=O)c1ccc(NC(=O)/C=C/c2ccc(OC)c(OC)c2)cc1 | nt | -1.1 | 25.9µM* | nt | nt | 9.2µM*
COc1ccc(/C=C(/C#N)C(=O)c2c(Cl)cccc2Cl)cc1 | nt | 6.5 | nt | nt | nt | nt
